From PubChem BioAssay
VACV mCherry inh: qHTS for Stage-Specific Inhibitors of Vaccinia Orthopoxvirus: mCherry Reporter Primary qHTS; Potency, µM (doses to about 36.5 µM), for the others: at the highest dose activity change, negative = inhibition, hits mostly inhibitors; Vaccinia virus mCherry reporter infection, fluorescence; 310,000 tested, 0.63% active; AID 720579, 2013; calls by dose curve; tested in A549 cells; also: potency is read from the fitted curve at half-maximal effect; nearly all actives have a fitted effect of over 35% in size
HCMV antiviral: qHTS Assay for inhibitors of the human cytomegalovirus (HCMV). HFF cells, HCMV-luciferase reporter, 72 h; hits give low values. activity change, negative = inhibition, % at 57.5 µM. 410,000 tested, 4.5% active. AID 1259415, 2018; in the data active = activity change below about -60%; inconclusive = no clear call, values can overlap the other calls; inactive = above about -39%
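Luciferase read-out from HCMV-luciferase-infected HFFs (MOI 1 PFU/cell) 72 h post infection at 37C; compounds added after 16 h cell attachment; activity normalized between buffer-only basal and Salinomycin (10uM) inhibitor controls.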
FBPA Giardia inh: qHTS Assay for Inhibitors of Fructose-1,6-bisphosphate Aldolase from Giardia Lamblia; A8B2U2; purified Giardia FBPA; Potency, µM (titrated, usually from 59.6 µM), inactives show top-dose activity, negative = inhibition, most hits filed as inhibitors; 290,000 tested, 0.71% active; AID 2451, 2010; also: potency is read from the fitted curve at half-maximal effect; nearly all actives have a fitted effect of over 55% in size
Target sequence (A8B2U2 whole entry, looked up): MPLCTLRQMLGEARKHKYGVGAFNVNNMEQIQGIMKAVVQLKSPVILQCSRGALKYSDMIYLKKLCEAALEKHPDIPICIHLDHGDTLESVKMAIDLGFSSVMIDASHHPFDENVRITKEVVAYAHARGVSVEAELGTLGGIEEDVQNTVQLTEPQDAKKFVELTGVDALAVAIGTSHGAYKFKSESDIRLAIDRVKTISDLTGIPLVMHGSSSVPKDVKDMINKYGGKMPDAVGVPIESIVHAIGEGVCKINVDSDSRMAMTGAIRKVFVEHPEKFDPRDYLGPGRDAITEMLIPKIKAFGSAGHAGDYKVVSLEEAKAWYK
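Giardia FBPA (40 nM reagent) was preincubated 10 min at RT with compound (up to 57.5 uM final), then substrate plus GAPDH/TPI/NAD/arsenate coupling system with diaphorase/resazurin was added; resorufin fluorescence (525/598 nm) was read after 20 min.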
HCV inh: qHTS Assay for Inhibitors of Hepatitis C Virus (HCV); Huh7.5.1 HCVcc-Cre infection, luciferase reporter, 44 h; Potency, µM (top dose mostly 41.8 µM), for the others: at the highest dose activity change, negative = inhibition, hits mostly inhibitors; 340,000 tested, 3.4% active; AID 651820, 2012; also: potency is read from the fitted curve at half-maximal effect
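Luciferase read-out (15 sec integration) after a 15 min room-temperature substrate step quantifies HCVcc-Cre infection. Cells, 1,000 per well, had compound added 4 h post-plating, then virus at ~0.5 moi, and were cultured 44 h.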
Vaccinia Venus: qHTS for Stage-Specific Inhibitors of Vaccinia Orthopoxvirus: Venus Reporter Primary qHTS; Vaccinia virus Venus reporter expression, fluorescence; Potency, µM (highest dose often 36.5 µM), for the others: at the highest dose activity change, negative = inhibition, actives largely listed as inhibitors; 330,000 tested, 0.46% active; calls by dose curve; tested in A549 cells; also: potency is read from the fitted curve at half-maximal effect; nearly all actives have a fitted effect of over 30% in size
FMDV inh: High Throughput Screening for Foot and Mouth Disease Virus Antivirals; FMDV antiviral cell-based qHTS; Potency, µM (titrated, usually from 57.9 µM), inactives show top-dose activity change, negative = inhibition, actives largely listed as inhibitors; 410,000 tested, 1.2% active; calls by dose curve; tested in HEK293T cells; also: read-out not given here; potency is read from the fitted curve at half-maximal effect; nearly all actives have a fitted effect of over 45% in size
Active calls of the source: *; i = inactive; ? = inconclusive; nt = not tested or not shown; [ ] = remark or other dose. This is a sample that favours compounds with a hit; in the whole collection about 7.5% have one here. Unless noted, calls follow the shape of the dose curve; as a rule, active = well fitted curve in the direction sought with a large enough effect; inconclusive = small, poorly fitted or top-dose-only effect, or another doubt; inactive = no such curve, though single readings can be large; an effect the other way counts as inactive or inconclusive. % is scaled to controls: 0 for no effect and ±100 for the full control effect.

SMILES	VACV mCherry inh	HCMV antiviral	FBPA Giardia inh	HCV inh	Vaccinia Venus	FMDV inh
CCN(CC)S(=O)(=O)c1ccc(C)c(NC(=O)CNc2cccc(S(=O)(=O)N3CCCC3)c2)c1	-12%	?	nt	10µM*	-27%	?
Cc1oc2ccccc2c1CC(=O)NCCCN(C)C	nt	-64*	-16%	-13%	nt	-20%
COc1ccc(-c2noc(Cn3cc(S(=O)(=O)N4CCCC4)ccc3=O)n2)cc1	-10%	0	nt	4%	2%	-4%
CCN(CC)C(=O)[C@H]1C[C@H](CC(=O)NCC23CC4CC(CC(C4)C2)C3)C(=O)N2CCc3c([nH]c4cc(-c5ccco5)ccc34)[C@]12C	?	-3	nt	13%	11µM*	?
CC1=C(C(=O)OCC2CCCO2)C(c2ccc(C)o2)C2=C(CC(c3ccc(F)cc3)CC2=O)N1 (centres undefined)	-30%	nt	-7%	8.9µM*	-18%	5%
COc1cc2c(C(=O)N3CCOCC3)c(CSc3ccccc3)n(C)c2cc1Br	nt	-9	-2%	10µM*	nt	?
COc1ccc(-c2cc(C(F)(F)F)nc(S(C)(=O)=O)n2)cc1	?	-105*	1%	?	?	20µM*
Cn1c2ccc(F)cc2c2nc3ccccc3nc21	13%	155	11%	?	0%	15%
COc1ccccc1C(=O)N[C@@H]1c2ccccc2C2(CCN(Cc3ccc4c(c3)OCO4)CC2)[C@H]1O	-28%	nt	nt	nt	-18%	?
O=c1c2ccccc2oc2ccc(-c3ccc4cc[nH]c4c3)cc12	?	nt	nt	16µM*	-16%	-14%
CC(C(=O)N1CCc2ccccc21)N1CCN(Cc2ccc(Cl)cc2)CC1 (centres undefined)	-26%	-6	-6%	-21%	-1%	-5%
Cc1cccc(N2CCN(C(=O)CS(=O)(=O)Cc3nc(-c4ccccc4F)oc3C)CC2C)c1 (centres undefined)	-6%	-31	0%	13µM*	-26%	35µM*
O=C(Cc1ccccc1)NCC(=O)N1CCN(c2ccccc2)CC1	-11%	nt	nt	24%	-17%	-14%
CCCc1cc2c(=O)c(-c3ccc4c(c3)OCCO4)coc2cc1OS(C)(=O)=O	10µM*	-60*	-8%	10µM*	?	-5%
CCC(=NCCc1c(C)[nH]c2ccc(C)cc12)C1=C(O)CC(c2ccccc2)CC1=O (centres undefined)	?	-77*	-4%	?	?	0%
Cc1scc(C(=O)N/N=C/c2ccc([N+](=O)[O-])o2)c1C	nt	-100*	nt	nt	nt	nt
O=C(Nc1ccc(Cl)cc1)Nc1ccc(Cl)c(C(F)(F)F)c1	nt	-99*	nt	nt	nt	nt
Cc1ccc(-n2ncc3c(=O)n(CC(=O)N4CCN(C(=O)c5ccco5)CC4)cnc32)cc1	-11%	-12	nt	16%	-12%	-18%
Cn1cc([N+](=O)[O-])c(C(=O)Nc2nccs2)n1	nt	-96*	-3%	?	nt	-11%
C=C(C)COc1ccc(-c2[nH]ncc2Oc2ccccc2OC)c(O)c1	?	8	12%	?	?	nt
CCN(CC)c1ccc(/C=N/NC(=O)c2ccccn2)cc1	-17%	82	-22%	?	-25%	-10%
COc1ccccc1NC(=O)c1c(Nc2ccccc2C)sc(C(=O)Nc2cccc(Cl)c2)c1N	-25%	-97*	0%	13µM*	?	7.9µM*
CCCCCOc1ccc(C(=O)CCC(=O)N2CCCC2)cc1	i	-18	8%	-27%	-1%	-16%
Oc1ccc(CN2CCN(Cc3ccccc3)CC2)c2cccnc12	nt	52	9%	10µM*	nt	-7%
CO/N=C/C(=N\Nc1ccccc1)C(=O)c1ccccc1	-8%	-39	2%	?	-7%	-4%
SMILES	VACV mCherry inh	HCMV antiviral	FBPA Giardia inh	HCV inh	Vaccinia Venus	FMDV inh
COc1ccccc1N1CCN(c2nnc(-c3ccc(F)cc3)c3ccccc23)CC1	nt	5	-4%	9%	-27%	20µM*
CC(=O)Nc1ccc(NC(=O)CSc2nnc(CNc3ccc(F)cc3)n2CC2CCCO2)cc1 (centres undefined)	-6%	-10	1%	12%	-3%	0%
CCc1ccc(-n2c(N3CCN(c4ccc(F)cc4)CC3)nc3ccccc3c2=O)cc1	-13%	?	nt	nt	-21%	?
CC(=O)c1cc2c(s1)-c1cc(F)ccc1OC2	-20%	16	3%	-18%	-29%	0%
C=C1N(S(=O)(=O)C(F)(F)F)CC[C@@]12c1ccccc1N(C)[C@@H]2c1cn(C)c2ccccc12	nt	6	nt	nt	nt	nt
Cc1ccc(CN2CC(C(=O)Nc3ccc(C)c(S(=O)(=O)N4CCCCC4)c3)CC2=O)cc1 (centres undefined)	?	-66*	nt	?	?	-11%
COc1ccc(-n2cnnc2SCC(=O)N2CCN(c3ccccc3)CC2)cc1	nt	-23	-1%	-8%	-17%	?
O=C1C2C3CCCC3=C3CCCC3C2C(=O)N1c1cccc(Cl)c1 (centres undefined)	?	17	-1%	9%	-26%	-25%
COC(=O)c1ccc(COc2cccn3c(N(C)C(=O)CCC4CCCC4)c(C)nc23)cc1	25%	-33	nt	nt	-16%	35µM*
CC(CN1CCOCC1)OC(=O)c1ccc(Br)cc1 (centres undefined)	nt	-14	-16%	-14%	17%	-16%
O=C(NCCN1CCOCC1)c1ccccc1OCc1ccccc1	i	-6	nt	10%	-14%	-5%
Cc1cc(C(=O)c2ccc(C(C)(C)C)cc2)c(NC(=O)CCl)s1	-3%	-65*	-4%	?	-17%	35µM*
CN(C)S(=O)(=O)c1ccc2c(c1)C(=NO)c1cc(S(=O)(=O)N(C)C)ccc1-2	-11%	-64*	19%	-21%	-21%	3%
CC(C)(C)OC(=O)N1Cc2ccccc2C[C@H]1C(=O)NCC(=O)Nc1ccc2c(c1)OCCO2	nt	-68*	-2%	1%	nt	?
CCOc1ccccc1C1Nc2ccccc2-c2nnc(SCc3ccccc3)nc2O1 (centres undefined)	-5%	15	nt	nt	5%	1%
Cc1ccc(-n2c(=O)c3c4c(sc3n(CC(=O)Nc3ccccc3C)c2=O)CCCCC4)cc1C	-8%	7	nt	nt	-8%	3%
O=C(OCC#CCSc1nnc(-c2cccc3ccccc23)o1)c1ccc2ccccc2c1	nt	-10	nt	nt	nt	8%
C[C@@H]1CN([C@@H](C)CO)C(=O)CCCn2nncc2CO[C@@H]1CN(C)C(=O)Nc1ccc(-c2cccs2)cc1	1%	-6	nt	nt	-9%	-20%
CNCc1c(OCc2ccccc2F)ccc2ccccc12	-25%	?	-8%	8.9µM*	-21%	-20%
Cc1ccc(/C=C/c2nc3ccccc3n2S(=O)(=O)c2cccc(Cl)c2)cc1	-8%	-82*	nt	nt	-14%	-96%
NS(=O)(=O)c1ccc(NC(=O)c2ccc3c(c2)CCN3S(=O)(=O)c2ccccc2)cc1	-20%	?	2%	32µM*	-21%	-30%
CC(=O)CCC1C2C(O)C(C(C)C)C(OC(=O)/C=C/c3ccccc3)CC12C (centres undefined)	6%	1	-1%	-16%	-2%	?
